Test systems include NCI-H23 lung; NCI-H226 lung; NCI-H322M lung; HOP-62 NSCLC; HOP-92 NSCLC; NCI-H522 lung; A549/ATCC NSCLC; 786-0 renal; COLO 205 colon; DU-145 prostate; K-562 leukemia; MALME-3M melanoma; MDA-MB-231 breast; RXF 393 renal; SF-268 CNS; SF-295 CNS; SF-539 CNS; UACC-257 melanoma; M14 melanoma; NCI-H460 lung.
Assay in all cases: NCI-60 one-dose screen, 48 h (100 = growth as untreated, 0 = no growth, -100 = all killed)
Common to all, as to conditions: 10 µM unless noted

The panel holds about 83,000 compounds, 20% with a hit somewhere; the sample as a whole holds those more often.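 Cells were grown in 96-well plates and exposed to the test compound at a single concentration for 48 hours; results are reported as percent growth, with values below 10 considered active.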 Values without a mark were called inactive. Calls of active or inactive are those of the source.

For `CCOP(=O)(OCCCl)c1nc(-c2ccc(C)cc2)oc1NCc1ccccc1` (stereo not drawn), the growth in the assay with NCI-H23 lung is 75.3%; in the assay on NCI-H226 lung it was 88%; in the assay with NCI-H322M lung, 84.6%; in the assay with HOP-62 NSCLC, 93.9%; in the assay with HOP-92 NSCLC it was 75.5%; with NCI-H522 lung it was 69.1%. In addition, the growth in the assay with A549/ATCC NSCLC is 66.5%; with 786-0 renal, 81.9%; in the assay with COLO 205 colon, 83.5%; in the assay on DU-145 prostate it was 96%; in the assay on K-562 leukemia, 50.3%; in the assay on MALME-3M melanoma, 102%. Also, the growth in the assay on MDA-MB-231 breast is 65.1%; with RXF 393 renal, 84.4%; in the assay with SF-268 CNS, 73.7%; with SF-295 CNS, 79.9%; with SF-539 CNS, 87.2%; with UACC-257 melanoma, 92.6%. Moreover, in the assay with M14 melanoma, the growth is 86.3%.

`COc1ccc(C(=O)/C=C/c2ccc3ccccc3c2)cc1S(N)(=O)=O`: the growth was -23.7% (active) in the assay with NCI-H23 lung; 20.1% in the assay on NCI-H226 lung; 11.3% in the assay on NCI-H322M lung; -30.1% (active) in the assay with HOP-62 NSCLC; 24.9% in the assay with HOP-92 NSCLC; -62.9% (active) with NCI-H522 lung. Besides, the growth in the assay with A549/ATCC NSCLC was -78.4% (active); with 786-0 renal, -89.2% (active); with COLO 205 colon, -76.3% (active); in the assay on DU-145 prostate, -9.03% (active); in the assay with MALME-3M melanoma it was 18.1%; in the assay with MDA-MB-231 breast, 6.01% (active). The growth in the assay with RXF 393 renal is -60.2% (active); in the assay on SF-268 CNS, 12.8%; with SF-295 CNS it was -80.5% (active); in the assay on SF-539 CNS, -87.9% (active); in the assay on UACC-257 melanoma it was -48.4% (active); in the assay on M14 melanoma it was -78.5% (active).

On to `N#Cc1c(-c2ccc(Br)cc2)nc2n[nH]c(-c3ccc(Br)cc3)c2c1-c1ccc(C(F)(F)F)cc1`, for which the growth in the assay with NCI-H23 lung was 15%; in the assay with NCI-H226 lung, 21.7%; in the assay on NCI-H322M lung it was 43.1%; in the assay with HOP-62 NSCLC, 40.3%; with HOP-92 NSCLC, -17.3% (active); in the assay with NCI-H522 lung, 10.1%. In addition, the growth in the assay with A549/ATCC NSCLC is 27.4%; with 786-0 renal, 27.6%; in the assay on COLO 205 colon, -70.5% (active); in the assay with DU-145 prostate, 26.2%; in the assay with K-562 leukemia, -9.32% (active); with MALME-3M melanoma, -14.5% (active). In addition, the growth in the assay on RXF 393 renal is 46.7%; with SF-268 CNS, 34.7%; with SF-295 CNS, 1.6% (active); in the assay on SF-539 CNS, 54.2%; in the assay with UACC-257 melanoma it was 28.5%; with M14 melanoma, 29.2%.

Take `O=c1cc(-c2ccccc2)oc2cc(OCCCC[P+](c3ccccc3)(c3ccccc3)c3ccccc3)cc(O)c12`: the growth in the assay on NCI-H23 lung was -93% (active); in the assay with NCI-H226 lung, -29% (active); with NCI-H322M lung it was -100% (active); with HOP-62 NSCLC, -63.6% (active); in the assay on NCI-H460 lung it was -75.8% (active); in the assay with NCI-H522 lung, -81.9% (active). Besides, the growth in the assay on A549/ATCC NSCLC is -56% (active); in the assay with 786-0 renal, -69.5% (active); in the assay on COLO 205 colon it was -56.3% (active); in the assay on DU-145 prostate, -94.8% (active); in the assay with K-562 leukemia, -24.1% (active); in the assay with MALME-3M melanoma, -88% (active). For the same molecule, the growth in the assay with MDA-MB-231 breast was -32.2% (active); in the assay on SF-268 CNS it was -59% (active); in the assay with SF-295 CNS, -96.1% (active); in the assay on SF-539 CNS, -95.7% (active); in the assay with UACC-257 melanoma, -91% (active); in the assay with M14 melanoma it was -70.1% (active).

As to `CCCCCCn1c(O)c(N=Nc2nc(-c3cc4ccccc4oc3=O)cs2)c2ccccc21`, the growth in the assay on NCI-H23 lung was -20.9% (active); in the assay with NCI-H226 lung it was 67.8%; in the assay on NCI-H322M lung, 53.1%; with HOP-62 NSCLC, 39.9%; in the assay with NCI-H460 lung it was 5.99% (active); in the assay on NCI-H522 lung it was -21.8% (active). The growth was -16.6% (active) in the assay on A549/ATCC NSCLC; -64.8% (active) with 786-0 renal; 4.61% (active) with COLO 205 colon; 10.1% in the assay on DU-145 prostate; 29.8% in the assay on K-562 leukemia; -72.1% (active) in the assay on MALME-3M melanoma. In addition, the growth with MDA-MB-231 breast is -65.6% (active); in the assay with SF-268 CNS, 11%; in the assay on SF-295 CNS, 47.8%; in the assay with SF-539 CNS it was 56.1%; with UACC-257 melanoma, 46.3%; in the assay with M14 melanoma it was -4.72% (active).

Consider `CC(=O)/C=C/c1cccc2c1C(=O)NC(C)(c1cc3cc(Br)ccc3oc1=O)N2` (stereo not drawn), for which the growth in the assay with NCI-H23 lung was 17.9%; in the assay with NCI-H226 lung, 34.3%; in the assay with NCI-H322M lung it was 52.5%; in the assay on HOP-62 NSCLC, 50%; with NCI-H460 lung, 51.9%; with NCI-H522 lung it was 26.8%. The growth in the assay on A549/ATCC NSCLC is 55.1%; in the assay with 786-0 renal, 33.2%; with COLO 205 colon, 79.6%; in the assay with DU-145 prostate, 19.1%; with K-562 leukemia it was 0.91% (active); in the assay on MALME-3M melanoma, 31.3%. For the same molecule, the growth is 18% with MDA-MB-231 breast; -12.9% (active) in the assay with RXF 393 renal; 56.1% in the assay on SF-268 CNS; 39% in the assay on SF-295 CNS; 19.2% with SF-539 CNS; 27.2% with UACC-257 melanoma. Also, in the assay with M14 melanoma, the growth was 31.4%.

For `COCOc1ccc2c(=O)c(C)c(C(=O)N[C@@H](Cc3ccccc3)C(O)C(=O)NCCc3ccc(OC)cc3)oc2c1` (stereo partly drawn), the growth with NCI-H23 lung was 109%; in the assay with NCI-H226 lung, 110%; in the assay on NCI-H322M lung, 103%; with HOP-62 NSCLC, 106%; in the assay with HOP-92 NSCLC, 117%; with NCI-H522 lung, 98.4%. In addition, the growth with A549/ATCC NSCLC is 100%; in the assay with 786-0 renal, 106%; in the assay on COLO 205 colon, 139%; in the assay on DU-145 prostate it was 106%; in the assay on K-562 leukemia, 84.1%; with MALME-3M melanoma, 111%. For the same molecule, the growth was 99% with MDA-MB-231 breast; 99.1% in the assay with RXF 393 renal; 120% with SF-268 CNS; 107% in the assay on SF-295 CNS; 109% in the assay with SF-539 CNS; 116% in the assay with UACC-257 melanoma. Moreover, the growth in the assay on M14 melanoma is 118%.

With `O=C1CCCc2cc(OCC(=O)N3CCCCC3)ccc2N1`, the growth is 105% with NCI-H23 lung; 101% with NCI-H226 lung; 116% with NCI-H322M lung; 105% with HOP-62 NSCLC; 115% in the assay on NCI-H460 lung; 108% in the assay with NCI-H522 lung. Also, the growth with A549/ATCC NSCLC is 113%; with 786-0 renal, 116%; in the assay on COLO 205 colon, 117%; in the assay with DU-145 prostate, 122%; in the assay on K-562 leukemia it was 106%; with MALME-3M melanoma, 102%. Besides, the growth in the assay with MDA-MB-231 breast is 105%; with RXF 393 renal, 110%; in the assay with SF-268 CNS it was 108%; in the assay on SF-295 CNS, 99%; in the assay with SF-539 CNS, 101%; in the assay with UACC-257 melanoma, 111%. In addition, the growth in the assay on M14 melanoma was 116%.

(Values after PubChem BioAssay (NCI).)
